Assay results: PubChem BioAssay (Tox21)
Inconclusive results are not listed. Active and inactive are the calls of the source. Unless noted, the call rests on the fitted dose curve; in most records, active means well fitted curve in the direction sought with a large enough effect in the repeat runs; inconclusive means weak or mixed curves; inactive means no such curve, though single readings can be large; an effect the other way counts as inactive or inconclusive.

Assays:
[1] = qHTS assay to identify small molecule antagonists of the estrogen receptor alpha (ER-alpha) signaling pathway using the BG1 cell line in the presence of 0.1 nM 17-beta-estradiol - cell viability counter screen (AID 1259241); further: nearly all actives have a fitted effect of over 40% in size
In short: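 Cytotoxicity counter-screen: live-cell protease activity measured by fluorescence (30 min reagent step) in the same wells. Cells were VM7Luc4E2 with endogenous ER-alpha and ERE-driven luciferase, treated 22 hr at 37C alongside 0.1 nM 17beta-estradiol final.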

[2] = qHTS assay to identify small molecule antagonists of the androgen receptor (AR) signaling pathway using the MDA cell line in the presence of 0.5 nM R1881 - cell viability counter screen (AID 1259242); further: nearly all actives have a fitted effect of over 45% in size; further: potency means the concentration at half of the fitted maximal effect
In short: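 Cells seeded at 3,000/well and allowed 5 hr at 37C, 0% CO2 before compound transfer and R1881 (0.5 nM final) addition; 16 hr later, live-cell protease fluorescence indicated cytotoxicity.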

[3] = qHTS assay to identify small molecule phospholipidosis (PLD) inducers (AID 1259344; active means well fitted curve in the direction sought with a large enough effect; an effect the other way counts as inactive or inconclusive; further: potency means the concentration at half of the fitted maximal effect)
In short: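 Read-out is LipidTOX Red fluorescence (ex 595/em 615) imaged in HepG2 cells after 24 h compound exposure at 37 C, with Hoechst nuclear counterstain (ex 352/em 461) allowing per-cell normalisation.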

[4] = qHTS assay to identify small molecule HDAC inhibitors (AID 1259364); further: potency means the concentration at half of the fitted maximal effect;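 further: wild-type HCT-116 cells with endogenous class I/II HDAC activity; nearly all actives have a fitted effect of over 45% in size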
In short: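 HCT-116 wt cells, 1,500/well, overnight attach. Compounds (DMSO) 2 h, 37 °C. HDAC-Glo I/II, 30 min RT. Luminescence.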

[5] = qHTS assay to identify small molecule HDAC inhibitors - cell viability counter screen (AID 1259365); further: nearly all actives have a fitted effect of over 50% in size; further: potency means the concentration at half of the fitted maximal effect
In short: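 CellTiter-Glo luminescence (30 min, room temperature) reported viability after a 2 h compound exposure at 37 C. Cells: wild-type HCT-116, 1,500 per well, seeded the night before.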

[6] = qHTS assay to identify small molecule agonists of the sonic hedgehog signaling (Shh) pathway - cell viability counter screen (AID 1259366); further: nearly all actives have a fitted effect of over 50% in size; further: potency means the concentration at half of the fitted maximal effect
In short: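 Cytotoxicity counter screen: CellTiter-Fluor reagent added after 23 h compound exposure, then 1 h at 37C and fluorescence read. Cells were 3T3 Gli1-Luc, seeded 2,000 per well and dosed 4 h post-plating.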

[7] = qHTS assay to identify small molecule antagonists of the sonic hedgehog signaling (Shh) pathway - cell viability counter screen (AID 1259367); further: nearly all actives have a fitted effect of over 55% in size; further: potency means the concentration at half of the fitted maximal effect
In short: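 Fluorescence read-out (CellTiter-Fluor, 1 hr at 37C) taken after 23 hr compound treatment of 3T3 Gli1-Luc cells stimulated with conditioned medium. Cells were seeded at 2,000 per well and pre-incubated 4 hr.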

[8] = qHTS assay to identify small molecule agonists of the sonic hedgehog signaling (Shh) pathway (AID 1259368; calls by dose curve;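 further: NIH/3T3-derived 3T3Gli1-Luc cells carrying a stable Gli1-driven firefly luciferase reporter; series mostly up to about 92 µM; nearly all actives have a fitted effect of over 15% in size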)
In short: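 Following a 24 hr incubation with DMSO-dissolved compounds at 37 C, 5% CO2, Gli1-Luc NIH/3T3-derived cells received luciferase reagent for 30 min at room temperature prior to luminescence measurement.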

[9] = qHTS assay to identify small molecule antagonists of the sonic hedgehog signaling (Shh) pathway (AID 1259369; calls by dose curve; further: nearly all actives have a fitted effect of over 45% in size; further: potency means the concentration at half of the fitted maximal effect)
In short: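 Read-out is luminescence from a firefly luciferase gene controlled by the Gli1 response element, in 3T3Gli1-Luc cells pre-incubated 4hr then exposed to compounds and conditioned medium for 24hr.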

[10] = target: Estrogen receptor beta (Homo sapiens) (UniProt Q92731); test: qHTS assay to identify small molecule agonists of the estrogen receptor beta (ER-beta) signaling pathway (AID 1259377; active means well fitted activation curve with a large enough effect in the signal ratio in the repeat runs, not every such curve was filed as active; the % refers to the signal ratio)
Estrogen receptor beta (Homo sapiens), sequence (Q92731 whole entry, looked up): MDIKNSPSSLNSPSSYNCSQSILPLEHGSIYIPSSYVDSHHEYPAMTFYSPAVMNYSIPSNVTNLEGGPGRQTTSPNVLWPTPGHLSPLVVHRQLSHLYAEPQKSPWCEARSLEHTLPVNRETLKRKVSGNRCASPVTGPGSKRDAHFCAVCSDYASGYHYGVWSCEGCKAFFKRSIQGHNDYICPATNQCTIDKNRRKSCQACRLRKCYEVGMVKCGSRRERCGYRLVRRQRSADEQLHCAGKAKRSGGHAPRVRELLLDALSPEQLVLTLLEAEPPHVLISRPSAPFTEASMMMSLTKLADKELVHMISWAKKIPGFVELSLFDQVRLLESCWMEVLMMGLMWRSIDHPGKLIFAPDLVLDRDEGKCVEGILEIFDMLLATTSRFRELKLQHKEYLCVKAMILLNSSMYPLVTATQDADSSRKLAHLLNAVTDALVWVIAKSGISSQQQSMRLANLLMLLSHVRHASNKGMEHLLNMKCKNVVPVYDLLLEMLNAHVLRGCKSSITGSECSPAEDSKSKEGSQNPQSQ
In short: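 Ratiometric beta-lactamase FRET read-out came after 2 h substrate loading at room temperature. It followed 16 h compound treatment at 37C of GripTite HEK293T cells carrying a UAS-bla reporter, plated in 2% charcoal-stripped FBS medium.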

[11] = qHTS assay to identify small molecule agonists of the androgen receptor (AR) signaling pathway in the presence of an antagonist - cell viability counter screen (AID 1259379); further: nearly all actives have a fitted effect of over 25% in size; further: potency means the concentration at half of the fitted maximal effect
In short: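 Each compound was tested at 15 concentrations on MDA-kb2 cells in the presence of 3.0uM nilutamide. Viability was measured by CellTiter-Fluor fluorescence after a 16 hr incubation at 37C in a CO2-free atmosphere.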

[12] = qHTS assay to identify small molecule agonists of the estrogen receptor beta (ER-beta) signaling pathway - cell viability counter screen (AID 1259380); further: nearly all actives have a fitted effect of over 30% in size; further: potency means the concentration at half of the fitted maximal effect
In short: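 Compounds dissolved in DMSO were pin-transferred onto ER-beta-UAS-bla HEK293T cells that had settled 6 hr, and exposure ran 16 hr at 37C. Following the reporter read, CellTiter-Glo luminescence after 30 min at room temperature indicated cytotoxicity.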

[13] = qHTS assay to identify small molecule antagonists of the estrogen receptor beta (ER-beta) signaling pathway - cell viability counter screen (AID 1259382); further: nearly all actives have a fitted effect of over 55% in size; further: potency means the concentration at half of the fitted maximal effect
In short: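 CellTiter-Glo ATP luminescence measured after the LiveBLAzer read in the same wells; ER-beta-UAS-bla HEK293T cells, 16 hr compound treatment with 1nM 17-beta-estradiol agonist at 37C, 5% CO2.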

[14] = target: Estrogen receptor (Homo sapiens) (UniProt P03372); test: qHTS assay to identify small molecule agonists of the estrogen receptor alpha (ER-alpha) signaling pathway in the presence of an antagonist (AID 1259383; calls by dose curve; further: nearly all actives have a fitted effect of over 15% in size; further: potency means the concentration at half of the fitted maximal effect; on activation: top concentration of the series differs between compounds)
Estrogen receptor (Homo sapiens), sequence (P03372 whole entry, looked up): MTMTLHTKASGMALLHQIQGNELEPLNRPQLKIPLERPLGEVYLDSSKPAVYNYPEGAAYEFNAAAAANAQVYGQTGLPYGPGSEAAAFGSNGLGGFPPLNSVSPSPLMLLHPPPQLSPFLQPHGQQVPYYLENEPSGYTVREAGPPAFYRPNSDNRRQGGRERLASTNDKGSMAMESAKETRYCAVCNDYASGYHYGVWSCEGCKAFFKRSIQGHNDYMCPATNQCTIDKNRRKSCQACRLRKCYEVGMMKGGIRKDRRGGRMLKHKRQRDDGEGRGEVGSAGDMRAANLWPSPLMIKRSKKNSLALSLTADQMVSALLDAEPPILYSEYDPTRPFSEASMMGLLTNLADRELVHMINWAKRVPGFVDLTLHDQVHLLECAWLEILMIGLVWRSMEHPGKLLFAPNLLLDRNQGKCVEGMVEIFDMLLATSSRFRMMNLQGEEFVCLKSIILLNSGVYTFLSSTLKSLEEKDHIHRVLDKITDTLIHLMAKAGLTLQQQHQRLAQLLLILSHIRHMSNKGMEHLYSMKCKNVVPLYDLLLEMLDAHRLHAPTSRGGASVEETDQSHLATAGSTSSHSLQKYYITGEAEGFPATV
In short: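 Luminescent ERE-luciferase reporter, VM7Luc4E2 cells (endogenous ER-alpha); 10.0nM ICI-182,780 final; 15-point compound titration; 22hr at 37C; ONE-Glo, 30min RT.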

[15] = target: Estrogen receptor beta (Homo sapiens) (UniProt Q92731); test: qHTS assay to identify small molecule antagonists of the estrogen receptor beta (ER-beta) signaling pathway (AID 1259378; active means well fitted inhibition curve with a large enough effect in the signal ratio in the repeat runs, not every such curve was filed as active; the % refers to the signal ratio; further: potency means the concentration at half of the fitted maximal effect)
In short: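 ER-beta-UAS-bla HEK293T cells in 2% charcoal-stripped FBS medium treated with compound plus 1nM final 17-beta-estradiol for 16 hr at 37C. Beta-lactamase reporter read by FRET substrate fluorescence after 2 hours at room temperature.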

[16] = qHTS assay to identify small molecule agonists or antagonists of the thyroid stimulating hormone receptor (TSHR) signaling pathway - wild type cell line counter screen (AID 1259384; calls by dose curve)
In short: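 Wild-type Hek293 cells, 800/well, 18 h at 37C, then compound with Ro20-1724 for 30 min RT. cAMP by HTRF (cAMP-d2/anti-cAMP cryptate), 1 h RT, fluorescence read. 15 concentrations, triplicates.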

[17] = A CellTox Green Cytotoxicity Assay to monitor cytotoxicity in HepG2 cells - 8 hour (AID 1224890); further: nearly all actives have a fitted effect of over 45% in size; further: potency means the concentration at half of the fitted maximal effect
In short: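 Cytotoxicity was tracked as dead-cell DNA fluorescence in HepG2 cells treated with test compounds at 37 C; each time-point value comes from one kinetic series spanning 0, 8, 16, 24, 32 and 40 h.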

[18] = target: Androgen receptor (Homo sapiens) (UniProt P10275); test: qHTS assay to identify small molecule antagonists of the androgen receptor (AR) signaling pathway using the MDA cell line in the presence of 0.5 nM R1881 (AID 1259243); further: nearly all actives have a fitted effect of over 50% in size
Androgen receptor (Homo sapiens), sequence (P10275 whole entry, looked up): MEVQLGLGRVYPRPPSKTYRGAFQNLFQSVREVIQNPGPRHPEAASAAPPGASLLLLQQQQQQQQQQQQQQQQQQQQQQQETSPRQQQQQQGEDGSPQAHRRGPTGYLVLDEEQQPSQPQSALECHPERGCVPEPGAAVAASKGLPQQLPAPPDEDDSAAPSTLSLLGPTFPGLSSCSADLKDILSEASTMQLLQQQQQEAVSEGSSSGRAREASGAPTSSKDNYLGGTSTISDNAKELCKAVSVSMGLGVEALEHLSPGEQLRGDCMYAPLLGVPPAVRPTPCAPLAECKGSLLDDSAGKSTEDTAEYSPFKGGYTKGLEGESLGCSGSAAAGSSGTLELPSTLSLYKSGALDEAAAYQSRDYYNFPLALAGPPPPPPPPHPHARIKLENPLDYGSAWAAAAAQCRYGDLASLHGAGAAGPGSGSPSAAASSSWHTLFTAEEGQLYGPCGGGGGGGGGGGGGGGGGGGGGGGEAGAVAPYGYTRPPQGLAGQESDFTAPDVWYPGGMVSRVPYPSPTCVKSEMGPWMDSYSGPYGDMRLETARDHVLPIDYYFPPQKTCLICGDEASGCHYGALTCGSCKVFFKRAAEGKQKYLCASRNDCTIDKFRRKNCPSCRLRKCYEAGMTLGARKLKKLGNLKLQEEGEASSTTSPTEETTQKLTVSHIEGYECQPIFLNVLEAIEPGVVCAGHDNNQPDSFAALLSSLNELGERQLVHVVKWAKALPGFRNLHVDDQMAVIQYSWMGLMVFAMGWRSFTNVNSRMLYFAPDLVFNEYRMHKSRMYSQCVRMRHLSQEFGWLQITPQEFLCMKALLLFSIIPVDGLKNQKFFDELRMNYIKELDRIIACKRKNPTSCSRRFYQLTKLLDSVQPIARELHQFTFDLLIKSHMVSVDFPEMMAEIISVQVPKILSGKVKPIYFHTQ
In short: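 Luminescence from an AR/GR-responsive MMTV-luciferase construct in MDA-kb2 breast carcinoma cells, read 30 min after ONE-Glo, following 16 hr co-treatment with compounds and 0.5 nM R1881.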

[19] = target: Estrogen receptor (Homo sapiens) (UniProt P03372); test: qHTS assay to identify small molecule antagonists of the estrogen receptor alpha (ER-alpha) signaling pathway using the BG1 cell line in the presence of 0.1 nM 17-beta-estradiol (AID 1259244); further: nearly all actives have a fitted effect of over 50% in size; further: potency means the concentration at half of the fitted maximal effect
In short: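 Luciferase signal from VM7Luc4E2 ERE-reporter cells, co-dosed with test compound and 0.1 nM final 17beta-estradiol for 22 h, read with ONE-Glo.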

[20] = target: Androgen receptor (Homo sapiens) (UniProt P10275); test: qHTS assay to identify small molecule agonists of the androgen receptor (AR) signaling pathway in the presence of an antagonist (AID 1259381; calls by dose curve; further: nearly all actives have a fitted effect of over 15% in size)
In short: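 Plated MDA-kb2 cells (3,000/well) were pre-incubated 5hr, given nilutamide (3.0uM final) or buffer, then dosed with compounds in DMSO at 15 concentrations. Luciferase activity was quantified by luminescence after 16hr at 37C.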

Measured: Potency

COc1ncnc(NS(=O)(=O)c2ccc(N)cc2)c1OC
not listed: [15] | [16] | [17] | [18] | [19] | [20]
inactive: all other assays above

C[C@@H]1CN(CCCn2c3ccccc3c3ccccc32)C[C@H](C)N1
inactive: [1] | [4] | [8] | [10] | [16]
active: [3] 10 µM | [7] 33.5 µM | [9] 10.6 µM | [15] 13.3 µM | [12] 10.6 µM | [13] 11.9 µM

OCCN1CCN(CCCN2c3ccccc3Sc3ccc(Cl)cc32)CC1
inactive: [1] | [4] | [5] | [8] | [14] | [16]
active: [17] 23.9 µM | [6] 13.3 µM | [7] 13.3 µM | [9] 11.9 µM | [12] 23.7 µM | [13] 13.3 µM

CC(CN(C)C)C(C)(O)Cc1ccc(Cl)cc1 (stereo unspecified)
not listed: [5] | [6] | [9] | [10] | [12] | [15] | [16] | [17]
inactive: all other assays above

CN1C(=O)N(c2ccccc2Br)Cc2cnc(Nc3ccc4c(c3)OCC(CO)O4)nc21 (stereo unspecified)
inactive: [17] | [4] | [8] | [14]
active: [19] 48.6 µM | [7] 1.72 µM | [9] 6.86 µM | [11] 61.1 µM | [12] 34.4 µM | [13] 38.6 µM

CN(C)CCC=C1c2ccccc2C=Cc2ccccc21
inactive: [17] | [1] | [4] | [5] | [6] | [7] | [8] | [14]
active: [12] 26.6 µM | [13] 29.8 µM

O=c1cc(-c2ccccc2)oc2cc(O)cc(O)c12
inactive: [17] | [2] | [18] | [5] | [8] | [13] | [16]
active: [4] 6.86 µM | [6] 48.6 µM | [7] 61.1 µM | [9] 61.1 µM | [11] 48.6 µM

O=c1cc(-c2ccccc2)oc2ccc3ccccc3c12
active: [4] 0.137 µM | [5] 17.2 µM | [9] 5.45 µM | [12] 24.3 µM | [14] 0.686 µM
inactive: [1] | [18] | [6] | [7] | [10] | [15] | [11] | [16]

Cc1c(C)c2c(c(C)c1OC(=O)CCC(=O)OCCO)CC[C@@](C)(CCC[C@H](C)CCC[C@H](C)CCCC(C)C)O2
inactive: [17] | [2] | [4] | [5] | [7] | [9] | [10] | [11] | [14] | [16]

COc1cc(Nc2c(C#N)cnc3cc(OCCCN4CCN(C)CC4)c(OC)cc23)c(Cl)cc1Cl
inactive: [1] | [3] | [4] | [5] | [7] | [13] | [16]
active: [2] 29.8 µM | [6] 29.8 µM | [9] 13.3 µM | [11] 29.8 µM | [12] 33.5 µM

Oc1cccc(O)c1O
active: [7] 48.1 µM | [9] 15.2 µM
not listed: [1] | [6] | [8] | [18] | [20]
inactive: all other assays above
